# Six1-Eya2 blk – qHTS Assay for Inhibitors of the Six1/Eya2 Interaction. Homeobox protein SIX1 (Homo sapiens) + Protein phosphatase EYA2 (Homo sapiens), …. AlphaScreen GST-Six1/His-Eya2 binding, biochemical; stronger effect = lower value. activity change, % (no concentration beside the values). actives 0.56% (n = 360,000). AID 651725, 2012; in the data active = activity change below about -65%; inconclusive = mostly about -30% to -63%
#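 AlphaScreen with GST-Six1 and His-Eya2 (5X mix: 250 nM and 500 nM), glutathione donor and nickel acceptor beads; buffer 50 mM Tris pH 8.0, 300 mM NaCl, 1 mM TCEP; 1 h at 37 C in the dark.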
# IL1B secr inh – qHTS for Inhibitors of Inflammasome Signaling: IL-1-beta AlphaLISA Primary Screen. actives 4.7% (n = 360,000). THP-1 LPS/ATP IL-1B secretion, AlphaLISA, 16 h; stronger effect = lower value. activity change, % at 57.5 µM. AID 743279, 2014; in the data active = activity change below about -50%; inconclusive = mostly about -30% to -49%
#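 Secreted IL-1B measured by AlphaLISA bead assay after 16 h compound exposure of THP-1 cells; compounds (final up to 57.5 uM) added 1 h before LPS (250 ng/mL) and ATP (1.25 mM) stimulation; lower signal means less secretion.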
# DT40 TDP1 no CPT – qHTS for Inhibitors of human tyrosyl-DNA phosphodiesterase 1 (TDP1): qHTS in cells in absence of CPT | DT40 Tdp1-/- hTDP1 cells, no CPT, ATP luminescence, 48 h | Potency, µM (titrated, usually from 46.2 µM), without a hit: top-dose activity change, negative = growth inhibition, hits mostly inhibitors | actives 15% (n = 420,000) | AID 686978, 2013; note: potency is the fitted concentration of half-maximal effect; nearly all actives have a fitted effect of over 55% in size
#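 Seeded 400 DT40-hTDP1 cells/well (vehicle DMSO, no 20 nM CPT); pinned compounds; ≥48 hr at 37 °C; CellTiter-Glo luminescence as viability measure.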
# TDP1 cell CPT – qHTS for Inhibitors of human tyrosyl-DNA phosphodiesterase 1 (TDP1): qHTS in cells in presence of CPT. chicken DT40 Tdp1-/-;hTDP1 cells + 20 nM CPT, ATP luminescence, 48 h. Potency, µM (titrated, usually from 46.2 µM), inactives show at the highest dose activity change, negative = growth inhibition, usual class: inhibitors. actives 12% (n = 420,000). AID 686979, 2013; note: potency is the fitted concentration of half-maximal effect; nearly all actives have a fitted effect of over 55% in size
#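 Chicken DT40 Tdp1-/- cells stably complemented with human TDP1 were seeded at 400 cells/well in medium containing 20 nM camptothecin, exposed to pin-transferred compounds, and grown at 37 °C for at least 48 hr. Viability was read as ATP luminescence.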
# CtBP-E1A blk – qHTS Assay for Inhibitors of the CtBP/E1A Interaction; actives 0.49% (n = 340,000); AlphaScreen GST-E1A/His-CtBP binding, 1536-well; stronger effect = lower value; activity change, % (concentration not given with the values); CtBP / adenovirus E1A interaction (AlphaScreen); in the data active = activity change below about -65%; inconclusive = mostly about -30% to -63%
#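 AlphaScreen with 125 nM GST-E1A and 125 nM His-CtBP (5X stocks) in Tris pH 8.0, 300 mM NaCl, BSA, Tween 20, TCEP. Compounds preincubated 2 h at 37 deg C, then glutathione donor/nickel acceptor beads added for 1 h at 37 deg C in dark.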
# TDP1 inh – qHTS Assay for Inhibitors of Tyrosyl-DNA Phosphodiesterase (TDP1); recombinant TDP1, AlphaScreen DNA substrate cleavage; Potency, µM (doses to about 130 µM), inactives show at the top dose activity change, negative = inhibition, actives largely listed as inhibitors; actives 0.28% (n = 350,000); AID 485290, 2010; note: potency is the fitted concentration of half-maximal effect; nearly all actives have a fitted effect of over 40% in size
# Target sequence (Q9NUW8 whole entry, looked up): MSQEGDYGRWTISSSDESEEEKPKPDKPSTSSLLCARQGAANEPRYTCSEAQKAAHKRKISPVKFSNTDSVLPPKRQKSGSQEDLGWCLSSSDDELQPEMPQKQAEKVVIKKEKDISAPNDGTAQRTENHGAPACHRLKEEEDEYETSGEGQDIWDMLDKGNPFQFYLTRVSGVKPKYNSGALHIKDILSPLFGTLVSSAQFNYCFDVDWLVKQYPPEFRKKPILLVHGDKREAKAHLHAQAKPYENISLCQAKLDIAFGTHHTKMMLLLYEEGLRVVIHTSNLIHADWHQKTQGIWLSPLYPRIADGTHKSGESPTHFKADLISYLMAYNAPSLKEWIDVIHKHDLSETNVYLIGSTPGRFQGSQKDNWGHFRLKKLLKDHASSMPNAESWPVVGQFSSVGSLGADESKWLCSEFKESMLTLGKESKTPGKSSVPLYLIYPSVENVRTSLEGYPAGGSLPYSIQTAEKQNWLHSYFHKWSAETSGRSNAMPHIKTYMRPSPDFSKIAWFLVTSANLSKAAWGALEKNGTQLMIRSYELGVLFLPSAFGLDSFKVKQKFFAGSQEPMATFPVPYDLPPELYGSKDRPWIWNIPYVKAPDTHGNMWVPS
#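 Here, a 5' biotin and 3' phosphotyrosine-FITC DNA oligonucleotide reports Tdp1 activity: intact substrate bridges AlphaScreen beads, while cleavage leaves a 3' phosphate and drops signal. All incubations at room temperature.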
# * = called active by the depositor; i = inactive; ? = inconclusive; · = not tested or not shown; [ ] = remark or other dose. Hits are enriched below; roughly 18% of the tested compounds scored in any of these assays. Unless noted, calls come from the whole dose curve; as a rule, active = well fitted curve in the direction sought with a large enough effect; inconclusive = small, poorly fitted or top-dose-only effect, or another doubt; inactive = no such curve, though single readings can be large; an effect the other way counts as inactive or inconclusive. % is set by controls: 0 for no effect and ±100 for the full control effect.
SMILES,Six1-Eya2 blk,IL1B secr inh,DT40 TDP1 no CPT,TDP1 cell CPT,CtBP-E1A blk,TDP1 inh
Cc1c(C(=O)NCc2ccc3c(c2)OCCO3)sc(=O)n1Cc1ccc(S(=O)(=O)N(C)C)cc1,5.1,-14.2,14.6µM*,18.4µM*,0.6,·
[O-][n+]1c2ccccc2c2n1CCN=C2c1ccc(Cl)cc1,-6.9,14.9,-22.2%,-12.1%,·,4.0%
CCOC(=O)C1=C(COC(=O)CNS(=O)(=O)c2ccc(C)cc2)NC(=O)NC1C (stereo not drawn),1.8,i,-5.8%,-14.7%,0.3,4.0%
CC1(C)Cc2c(C#N)c(NCCN3CCOCC3)nc(-c3ccccc3)c2CO1,1.0,-10.7,-28.9%,?,5.3,2.8%
O=C1c2cccc3cccc(c23)C(=O)N1c1ccc(O)cc1,-9.4,-2.2,4.9%,-1.1%,·,-19.4%
COc1cc2ccccc2ccc1=NO,-19.5,?,11.6µM*,16.4µM*,-20.1,·
Cc1csc2nc(COC(=O)c3ccc(NC(=O)c4ccccc4Br)cc3)cc(=O)n12,·,·,18.4µM*,20.6µM*,·,-3.8%
CCOc1ccc(C2C3=C(CCCC3=O)OC(N)=C2[N+](=O)[O-])cc1 (stereo not drawn),4.7,-3.3,3.5%,4.0%,5.6,6.8%
CC(C)c1ccccc1NC(=O)COC(=O)c1cc([N+](=O)[O-])ccc1N1CCOCC1,-7.7,-19.3,18.4µM*,?,-17.4,·
O=C(NCCN1CCCCC1)Nc1ccccc1Cl,-3.4,-3.7,12.0%,-2.9%,-1.0,·
NS(=O)(=O)c1ccc(NC(=O)COC(=O)CCc2ccccc2)cc1,-3.5,10.3,-3.1%,-24.0%,5.2,8.6%
Cc1cccc(OCCC(=O)NO)c1,·,·,10µM*,10µM*,·,·
COc1ccccc1NC(=O)Nc1nc(CC(=O)N2CCN(c3ccccc3OC)CC2)cs1,-20.5,-56.1*,13µM*,20.6µM*,-6.6,0.8%
NC(=O)CC(NC(=O)c1ccccc1)c1ccc(NCCCN2CCCC2=O)c([N+](=O)[O-])c1 (stereo not drawn),0.6,-7.4,-8.9%,-8.3%,2.0,·
O=C(NCc1ccccc1Cl)c1cccc(NC2=NC3CS(=O)(=O)CC3S2)c1 (stereo not drawn),-0.7,1.4,0.4%,-6.5%,-4.8,·
Cc1noc(C)c1-c1ccc2ncnc(NCc3ccccc3C(F)(F)F)c2c1,·,·,·,·,·,11.5%
O=[N+]([O-])c1ccc(OCC(O)CN2CCN(c3ccccc3F)CC2)cc1 (stereo not drawn),9.3,-10.6,?,?,3.8,-2.7%
O=S(CC(O)c1ccccc1)c1ccccc1 (stereo not drawn),6.1,5.8,16.4µM*,?,2.0,·
CCN(CC)c1ccc(-c2nnc(SCC(=O)Nc3ccccc3C#N)n2-c2ccccc2)cc1,-28.2,-3.9,18.4µM*,18.4µM*,-14.4,0.0%
Cc1cc(C)cc(-n2ccn3cnnc3c2=O)c1,·,·,6.0%,-1.9%,·,-0.9%
N#CC1C(=O)NC(=O)C(C#N)C12CCCCC2 (stereo not drawn),12.8,9.4,5.3%,-9.9%,3.3,·
Cc1cccc(OCC(=O)N(Cc2ccc(C(C)(C)C)cc2)Cc2ccco2)c1,·,·,10.3µM*,20.6µM*,·,2.3%
O=[N+]([O-])c1ccc(CN2CCC(Cc3ccccc3)CC2)cc1,-6.1,-1.2,?,?,·,·
COc1ccc(N2CCN(C(=O)c3cc4c(s3)-c3c(C)cccc3OC4)CC2)cc1,·,·,-23.4%,-9.9%,·,-1.0%
CCCc1nc2oc3c(NCCCN(C)C)ncnc3c2c2c1CCCC2,-2.5,·,?,?,0.0,6.2%
SMILES,Six1-Eya2 blk,IL1B secr inh,DT40 TDP1 no CPT,TDP1 cell CPT,CtBP-E1A blk,TDP1 inh
NS(=O)(=O)c1ccc(N=Nc2nc3[nH]cnc(=S)c3[nH]2)cc1,·,·,6.31µM*,5.01µM*,·,·
COc1ccc2[nH]c(=O)c(CNc3ccccc3)cc2c1,-1.8,-6.5,?,4.11µM*,-11.4,-3.1%
CN(c1ccccc1)S(=O)(=O)c1ccc(Cl)c(C(=O)NCc2ccccc2CN2CCCC2)c1,-5.3,?,23.1µM*,?,-7.8,0.6%
O/N=C/c1cccn1-c1ccc(O)cc1,-2.4,6.1,3.9%,-17.0%,-3.6,4.1%
CCN(CC)CCN(C(=O)c1ccc(S(=O)(=O)N(C)C2CCCCC2)cc1)c1nc2ccc(OC)cc2s1,-2.0,-77.2*,-4.9%,?,-0.6,6.5%
CC(=O)Nc1ccc(/C=C(\C#N)C(=O)NC2CCCCC2)cc1,-1.8,-85.5*,?,-8.8%,1.2,2.7%
Cc1ccccc1N=Nc1ccc(O)c2ncccc12,?,1.7,1.64µM*,2.59µM*,-25.9,9.3%
CCN(CC)S(=O)(=O)c1ccc(C(=O)/C=C/c2ccc(-c3ccc([N+](=O)[O-])cc3)o2)cc1,2.1,0.0,6.51µM*,?,5.0,·
CCC(C)[C@H]1CN=C(N)N1CC1CCCCC1 (stereo partly drawn),1.3,-1.4,2.31µM*,2.59µM*,-0.7,·
CCN(CCNC(=O)CCCn1nc(C)n2c(cc3sccc32)c1=O)c1ccccc1,-20.0,-2.7,23.1µM*,14.6µM*,-5.4,4.9%
CN(C)CCN(C(=O)c1cccc2ccccc12)c1nc2cc3c(cc2s1)OCO3,?,-91.1*,?,?,?,12.3%
CO/N=C\C(=N\Nc1ccc(OC)cc1)C(=O)c1ccccc1,-13.9,-10.9,?,?,-16.6,4.2%
O=C(CCc1ccc(Oc2cc([N+](=O)[O-])cc([N+](=O)[O-])c2)cc1)NC1CCCC1,-5.4,26.2,?,?,·,5.8%
CCOC(=O)c1ccc(O)c(-n2cc3c(c2-c2ccccc2)c(=O)n(C)c(=O)n3C)c1,-11.6,22.7,14.6µM*,?,-2.2,·
CCCCn1c(N)c(N(CC(C)C)C(=O)c2ccc(C)c(S(=O)(=O)N3CCCCC3)c2)c(=O)[nH]c1=O,-1.8,-25.8,-11.9%,2.1%,12.4,-0.7%
O=C(Cc1ccc(F)cc1)Nc1ccc(S(=O)(=O)N2CCCC2)cc1,-16.7,?,?,-26.8%,0.0,-2.5%[0.505 µM]
O=S(=O)(NCC(c1ccc2c(c1)OCO2)N1CCOCC1)c1ccc(Br)cc1 (stereo not drawn),-2.5,-16.8,20.6µM*,16.4µM*,7.1,-0.5%
O=C(Nc1ccc(F)c(Cl)c1)NC1CC1,-19.7,?,-8.8%,?,-17.3,·
O=c1cc(N2CCCC2)c(-c2ccccc2)n[nH]1,6.4,-6.3,-9.9%,-9.0%,-16.5,5.4%
COc1ccc(CN(C)C(=O)c2ccc(COc3ccccc3)cc2)c(OC)c1,-2.0,-8.4,9.2µM*,18.4µM*,-0.4,·
CC(C)(C)C(=O)N1CCN(c2nc3ccccc3s2)CC1,3.7,9.6,?,-22.6%,·,1.1%
